Screening results: PubChem BioAssay, Buhrlage Lab, Dana-Farber Cancer Institute and Novartis Institutes for BioMedical Research (Cambridge, Mass)
A selection: hits, their analogues and other compounds. The true share with any hit is near 5%.
USP7 inh: blocks human USP7 ubiquitin-rhodamine cleavage | purified USP7, Ub-rhodamine cleavage fluorescence | inhibition, % at 20 µM | actives 0.3% (n = 47,000)
USP8 inh: inhibitors of human USP8 deubiquitinase | inhibition, % at 20 µM | actives 4.2% (n = 47,000) | purified USP8, Ub-rhodamine cleavage fluorescence, 30 min | P40818 | AID 1645853
USP10 block: inhibitors of human USP10 deubiquitinase | purified USP10, Ub-rhodamine fluorescence, 60 min | inhibition, % at 20 µM | actives 1.1% (n = 47,000) | AID 1645856
Target sequence (Q14694 whole entry, looked up): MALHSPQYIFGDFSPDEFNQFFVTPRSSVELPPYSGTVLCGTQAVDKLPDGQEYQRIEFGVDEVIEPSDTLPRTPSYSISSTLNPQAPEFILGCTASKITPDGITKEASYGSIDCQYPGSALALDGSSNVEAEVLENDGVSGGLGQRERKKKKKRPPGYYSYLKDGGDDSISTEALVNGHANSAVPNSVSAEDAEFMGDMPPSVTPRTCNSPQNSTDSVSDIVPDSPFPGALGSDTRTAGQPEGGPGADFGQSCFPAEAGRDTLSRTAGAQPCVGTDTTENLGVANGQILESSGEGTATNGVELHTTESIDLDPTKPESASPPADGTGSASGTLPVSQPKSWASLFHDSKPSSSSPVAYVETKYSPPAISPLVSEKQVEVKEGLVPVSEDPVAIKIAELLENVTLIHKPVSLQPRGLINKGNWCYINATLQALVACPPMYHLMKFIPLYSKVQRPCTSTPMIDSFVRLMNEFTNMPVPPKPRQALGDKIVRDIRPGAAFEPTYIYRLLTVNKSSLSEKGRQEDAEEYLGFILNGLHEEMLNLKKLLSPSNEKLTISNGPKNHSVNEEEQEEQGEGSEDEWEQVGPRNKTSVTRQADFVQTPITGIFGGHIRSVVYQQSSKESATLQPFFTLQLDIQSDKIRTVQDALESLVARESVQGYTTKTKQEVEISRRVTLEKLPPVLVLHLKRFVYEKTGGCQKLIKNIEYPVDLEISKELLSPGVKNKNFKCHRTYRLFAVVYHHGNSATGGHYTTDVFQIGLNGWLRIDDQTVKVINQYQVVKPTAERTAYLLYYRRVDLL
UCHL1 inh: blocks human UCHL1 ubiquitin-rhodamine cleavage | P09936 | purified UCHL1, Ub-rhodamine cleavage fluorescence | inhibition, % at 20 µM | actives 0.2% (n = 47,000) | AID 1645859
* = called active by the depositor. Rule as the data show it: active = inhibition above about 30%; inactive = the rest.

SMILES	USP7 inh	USP8 inh	USP10 block	UCHL1 inh
COc1ccc(OC)c(C(=O)Nc2ccc3c(c2)NC(=O)C(C)O3)c1 (stereo unspecified)	0.6	1.7	2.3	1.0
COc1ccc(-c2nc(SCC(=O)Nc3ccc(C(C)=O)cc3)n[nH]2)cc1	-2.1	4.2	1.7	-1.0
CN(C)c1ccc(CNC(=O)c2nnc(C(=O)Nc3ccccc3)s2)cc1	18.5	37.3*	13.9	-0.1
Clc1cccc(-c2cnc([C@@H]3COCCN3C3CCNCC3)[nH]2)c1	-5.2	-84.4	-0.6	-0.1
CN(C)S(=O)(=O)c1ccc(N/C=C/c2ncc(C(F)(F)F)cc2Cl)cc1	-0.8	27.0	-3.0	1.4
O=c1cc(-c2cncc(-c3cc4ccccc4o3)c2)nc(-c2ccccc2)[nH]1	3.8	3.5	0.6	-1.1
CCC/C=C\C#CC/C=C\CCCCCCCC(=O)O	59.5*	-14.9	5.9	69.2*
Cc1ccc2c(c1)N(C(=O)CCC(=O)NC(C)c1ccccc1)CCO2 (stereo unspecified)	-9.0	0.0	0.0	-2.2
COc1cccc(CN2C(=O)c3cc4occc4n3CC2(C)C(=O)NC2CCCCCC2)c1 (stereo unspecified)	-57.3	4.6	5.6	6.5
O=C(Nc1ccccc1C(F)(F)F)c1cccc(S(=O)(=O)Nc2cc(C(F)(F)F)ccc2Cl)c1	-0.7	0.0	42.7*	0.8
Cc1cc(C)cc(N(CCC(=O)Nc2ccc(N3CCOCC3)cc2)S(=O)(=O)c2ccc(Cl)cc2)c1	9.1	32.3*	10.4	3.7
CC(Sc1nc2ccsc2c(=O)n1-c1ccccc1)C(=O)NC(C)(C)C (stereo unspecified)	-2.0	-0.7	0.2	0.2
Cc1nc(N2CCC(C)CC2)ncc1-c1cc(=O)[nH]c(N2c3ccccc3CC2C)n1 (stereo unspecified)	7.1	44.2*	3.8	5.8
Cn1c(=O)c2c3c(cnc2n(C)c1=O)C(=O)CC(c1ccc(Cl)cc1)C3 (stereo unspecified)	-15.1	8.4	1.0	2.1
O=c1c(O)c(-c2ccc(O)c(O)c2)oc2cc(O)cc(O)c12	-7.9	17.9	16.6	34.2*
CCCn1c(NC(=O)c2cccnc2)nc2ccccc21	-16.1	3.0	0.2	-1.4
Cc1nnc2ccc(-c3cccc(NC(=O)c4ccccc4F)c3)nn12	-1.6	2.0	2.4	-0.4
Cc1ccc(-c2noc(-c3cn(Cc4ccc(N)cc4)cn3)n2)cc1	1.2	-2.3	10.1	-1.4
Cc1ncccc1C(=O)N1CCOC(CCc2ccnc(N)c2)C1 (stereo unspecified)	-1.1	-0.5	-1.2	-4.7
CN(C)c1cccc(C2CN(C(=O)c3ccc4nc[nH]c4c3)CCO2)n1 (stereo unspecified)	-5.6	-7.3	-0.6	-1.8
O=C(COC(=O)c1ccc(N2CCCC2=O)cc1)NC1CCCc2ccccc21 (stereo unspecified)	-1.9	-6.0	-1.8	-0.4
O=C(CC1C(=O)Nc2nc(-c3ccccc3)nn21)Nc1ccc2c(c1)OCCO2 (stereo unspecified)	2.5	0.0	0.0	-0.2
COc1cc2c(cc1OC)CN(C(=O)CCS(=O)(=O)c1ccc(Cl)cc1)CC2	-3.5	76.0*	-1.9	-0.1
CCCCOc1ccc(C2CC(=O)Nc3nc(C)[nH]c(=O)c32)cc1 (stereo unspecified)	5.7	6.2	1.0	0.2
Cc1cn2nnc(C(=O)NC3CCc4ccccc43)c2c(=O)[nH]1 (stereo unspecified)	-1.0	63.5*	-7.3	1.2
SMILES	USP7 inh	USP8 inh	USP10 block	UCHL1 inh
Clc1ccc2ncc(-c3nnnn3-c3ccc4ccccc4c3)c(-c3ccccc3)c2c1	-19.6	8.6	3.7	5.0
COc1ccc(C2c3c(-c4ccccc4O)n[nH]c3C(=O)N2CCc2ccc(OC)c(OC)c2)cc1 (stereo unspecified)	13.0	61.0*	13.9	7.0
Cc1ccc(C(=O)c2cn(CC(=O)Nc3ccccc3)c3ccc(C)cc3c2=O)cc1	18.6	61.9*	35.6*	8.2
N#Cc1cc2c([nH]c1=O)CC(c1ccccc1)C/C2=N\Nc1ccccc1 (stereo unspecified)	-15.3	50.9*	-1.5	4.2
CCOC(=O)c1cnc(Nc2cc(OC)ccc2OC)c2ccccc12	0.4	12.4	-10.1	-0.6
CN1CCN(Cc2cccnc2)C(=O)C12CCN(Cc1ccc[nH]1)CC2	-139.5	40.3*	-7.8	0.0
O=C(Cc1cc(-c2ccccc2)on1)NCc1ccc(Cl)cc1	16.2	35.8*	11.5	0.4
COc1ccc(C(=O)Cn2nc(-c3ccco3)c(-c3cc(C)no3)cc2=O)cc1	4.3	23.6	2.7	0.8
O=C1Nc2ccccc2C2(CCN(S(=O)(=O)c3ccc(F)cc3)CC2)O1	2.8	7.9	0.0	-1.8
CC(=O)NCc1ccc2[nH]c3c(c2c1)CCCC3	-4.6	-7.5	-2.3	-3.3
CC(C)c1ccc(NC(=O)C2C3C=CC4(O3)C2C(=O)N(CCc2ccc(Cl)cc2)C4C(=O)NC2CCCCC2)cc1 (stereo unspecified)	6.4	54.2*	9.2	2.8
CSc1nc2ncn(CC(=O)Nc3ccc(Br)cc3)c(=O)c2s1	15.9	82.1*	6.3	-3.2
COc1ccc(NC(=O)c2cn[nH]c2-c2cccc([N+](=O)[O-])c2)cc1	-1.9	-124.8	0.3	-3.8
COc1cc(NC(=O)c2ccc3c(c2)OCO3)ccc1-c1cc2ccccc2oc1=O	24.7	69.3*	28.6	5.1
Cc1ccc2[nH]cc(S(=O)(=O)c3ccc(C)c(F)c3)c(=O)c2c1	19.9	17.5	8.4	3.7
O=C(Nc1cccnc1)c1cn(Cc2ccc(F)cc2)cc2c(=O)n(-c3ccccc3)nc1-2	3.2	-11.5	3.5	0.8
c1ccc(Cn2c(CNc3cccc4ccccc34)nc3ccccc32)cc1	-16.9	57.9*	3.4	2.4
COc1cc2ccccc2cc1C(=O)Nc1ccccc1-c1nc2ccccc2[nH]1	11.4	9.6	5.6	7.5
Cc1cc(F)ccc1NC(=O)C1Cc2ccccc2O1 (stereo unspecified)	-6.0	-0.3	-2.3	-1.9
CCOC(=O)c1cc2c(ccn2C)n1CC(=O)N(Cc1ccccc1)c1ccccc1	-45.8	55.3*	-10.5	-39.4
COc1cc(OC)cc(N2C(=O)N(CC(=O)c3ccc(Br)cc3)c3ccccc3S2(=O)=O)c1	45.6*	33.4*	81.2*	14.0
Cc1csc(SCc2cc(=O)c(OC(=O)c3cccc(F)c3)co2)n1	-19.9	60.7*	6.4	3.3
O=c1[nH]c(C2CCN(S(=O)(=O)c3ccc(S(=O)(=O)N4CCOCC4)cc3)CC2)nc2c1nnn2Cc1cccc(Cl)c1	8.8	34.9*	28.4	5.5
CSc1cccc(NC(=O)C2C3C=CC4(O3)C2C(=O)N(Cc2ccc(C)cc2)C4C(=O)NC2CCCCC2)c1 (stereo unspecified)	-3.2	20.4	8.5	3.5
COc1ccc(/C=C/C(=O)Nc2ccc(Cl)c(-c3nc4ncccc4o3)c2)cc1	11.7	58.0*	23.8	2.3
Nc1ccc(NS(=O)(=O)c2ccc3c(c2)OCCCO3)cc1	-1.1	32.9*	1.3	1.1
O=C(Oc1coc(CSc2ncccn2)cc1=O)c1ccccc1F	-11.2	2.1	3.4	1.8
COc1ccc(NC(=O)Cn2cc(C(=O)c3ccc(C)cc3)c(=O)c3ccccc32)cc1	10.6	48.7*	37.9*	2.5
COc1ccc(CC(=O)Nc2c(NCc3ccccc3)c3ccccc3oc2=O)cc1	21.1	91.5*	20.6	4.2
COc1ccc(-c2cc3nc([C@@H](C)NC(=O)c4ccc5c(c4)OCO5)nn3cn2)cc1	-33.7	32.0*	1.3	0.5
